HCV inhibitor: HCV inhibition. Huh7.5.1 HCVcc-Cre infection, luciferase reporter, 44 h. Potency, µM (titrated, usually from 41.8 µM), for the others: top-dose activity change, negative = inhibition, most hits filed as inhibitors. 340,000 tested, 3.4% active. AID 651820; active means well fitted inhibition curve with a large enough effect; inconclusive means small, poorly fitted or top-dose-only effect, or another doubt; inactive means no such curve, though single readings can be large or run the other way; further: potency means the concentration at half of the fitted maximal effect
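HCVcc-Cre virus at an moi near 0.5 was added right after compound to cells cultured 4 h from seeding (1,000 cells/well). Luciferase activity was determined 44 h later, 15 min after substrate addition at RT.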
LASV entry inh: blocks Lassa virus binding to or entry into cells | Lassa virus pseudotype entry inhibition, cell reporter | Potency, µM (doses to about 37.9 µM), for the others: at the highest dose activity change, negative = inhibition, usual class: inhibitors | 300,000 tested, 1.2% active; calls by dose curve; tested in HEK293 cells; further: potency means the concentration at half of the fitted maximal effect; nearly all actives have a fitted effect of over 50% in size
Vaccinia mCherry: inhibitors of vaccinia virus infection (mCherry reporter signal); 310,000 tested, 0.63% active; AID 720579; Potency, µM (titrated, usually from 36.5 µM), without a hit: at the highest dose activity change, negative = inhibition, actives largely listed as inhibitors; Vaccinia virus mCherry reporter infection, fluorescence; calls by dose curve; tested in A549 cells; further: potency means the concentration at half of the fitted maximal effect; nearly all actives have a fitted effect of over 35% in size
HCMV antiviral: blocks human cytomegalovirus replication; 410,000 tested, 4.5% active; activity change, negative = inhibition, % at 57.5 µM; AID 1259415; HFF cells, HCMV-luciferase reporter, 72 h; stronger effect = lower value; in the data active means activity change below about -60%; inconclusive means no clear call, values can overlap the other calls; inactive means above about -39%
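After 16 h attachment at 37C, HFF cells received test compound and HCMV-luciferase (1 PFU/cell); reporter luminescence read 72 h later, data normalized against buffer-only and known inhibitor Salinomycin.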
Marburg entry inh: Marburg virus entry inhibition | Marburg virus pseudotyped entry inhibition, cell reporter | Potency, µM (doses to about 37.8 µM), for inactives: at the highest dose activity change, negative = inhibition, most hits filed as inhibitors | AID 540276 | 300,000 tested, 1.8% active; calls by dose curve; tested in HEK293 cells; further: potency means the concentration at half of the fitted maximal effect
VACV Venus inh: inhibitors of vaccinia virus (Venus reporter); Vaccinia virus Venus reporter expression, fluorescence; Potency, µM (titrated, usually from 36.5 µM), for the others: at the top dose activity change, negative = inhibition, most hits filed as inhibitors; 330,000 tested, 0.46% active; calls by dose curve; tested in A549 cells; further: potency means the concentration at half of the fitted maximal effect; nearly all actives have a fitted effect of over 30% in size
Active calls of the source: *; [ ] = remark or other dose. Shown are actives, neighbours in structure and some others; about 7.8% of the full set was active somewhere. On the % scale 0 is the no-effect control and ±100 the full control effect.

What do the screens show for `COc1ccc2c(c1)[C@@H](NS(C)(=O)=O)[C@H](C)[C@@H](c1ccccc1)N2C(=O)Nc1ccc(C(F)(F)F)cc1`?
HCMV antiviral: -25.0

What do the screens show for `CN1[C@@H]2CC[C@H]1CC(OC(c1ccccc1)c1ccccc1)C2` (stereo not given in full)?
Vaccinia mCherry: -21.0%; Marburg entry inh: 5.01µM*; VACV Venus inh: -10.3%

How did O=C(NCCN1CCOCC1)c1cnn(-c2nccc(-c3ccccc3C(F)(F)F)n2)c1C1CC1 do in these assays?
Vaccinia mCherry: -8.1%; VACV Venus inh: -8.2%

How did COc1ccc(-n2c(C(C)n3nc(C)c([N+](=O)[O-])c3C)n[nH]c2=S)cc1 (stereo not given) do in these assays?
HCV inhibitor: 23.7%; LASV entry inh: 3.2%; HCMV antiviral: -15.6; Marburg entry inh: 4.2%

How did Cc1c(C(=O)OC2CCC(C)CC2)[nH]c2c1C(=O)CC(c1ccccc1Cl)C2 (stereo not given) do in these assays?
LASV entry inh: 2.8%[46.1 µM]; Vaccinia mCherry: -19.3%[7.34 µM]; HCMV antiviral: -27.6; Marburg entry inh: -18.6%[46.1 µM]; VACV Venus inh: -19.1%[7.34 µM]

Results for O=C(c1ccccc1)c1sc(N2CCOCC2)nc1-c1ccccc1 ?
HCV inhibitor: -19.5%; LASV entry inh: inconclusive; Vaccinia mCherry: inactive; HCMV antiviral: 26.0; Marburg entry inh: inconclusive; VACV Venus inh: -8.0%

What do the screens show for `COc1ccc(CCN2C(=O)CN(C3CCCCCC3)C(=O)C2c2ccc(C)cc2)cc1OC` (stereo not given)?
LASV entry inh: 10.2%[46.1 µM]; Vaccinia mCherry: -12.0%; HCMV antiviral: 42.9; VACV Venus inh: -14.8%

Results for COc1ccc(C(=O)Nc2cccc(S(=O)(=O)N(C)C)c2)cc1S(=O)(=O)N1CCOCC1 ?
HCV inhibitor: inconclusive; Vaccinia mCherry: -5.3%; HCMV antiviral: 0.6; VACV Venus inh: -10.9%

What do the screens show for `O=C(NC1CCCCC1)C(c1cccnc1)N(C(=O)CCl)c1cccc(Cl)c1` (stereo not given)?
HCV inhibitor: 0.891µM*; LASV entry inh: inconclusive; Vaccinia mCherry: inconclusive; HCMV antiviral: -103.9*; Marburg entry inh: inconclusive; VACV Venus inh: inconclusive

What do the screens show for `O=C(Nc1cccc(S(=O)(=O)N2CCCCC2)c1)c1ccc2c(=O)n3c(nc2c1)CCCCC3`?
HCV inhibitor: 6.31µM*; LASV entry inh: inconclusive; Vaccinia mCherry: -28.7%; HCMV antiviral: -88.3*; Marburg entry inh: 3.16µM*; VACV Venus inh: inconclusive

What do the screens show for `O=C(Nc1ccc(N2CCOCC2)cc1)c1ccc([N+](=O)[O-])o1`?
HCV inhibitor: inconclusive; LASV entry inh: -28.0%[46.1 µM]; Vaccinia mCherry: 11.2µM*; HCMV antiviral: -103.0*; Marburg entry inh: inconclusive; VACV Venus inh: inconclusive

Results for CCN(CC)S(=O)(=O)c1ccc(C(=O)NCc2cccs2)cc1 ?
HCV inhibitor: -9.8%; LASV entry inh: 2.91µM*; HCMV antiviral: -23.0; Marburg entry inh: 10.1%

How did COc1ccc(-n2c(C)c([N+](=O)[O-])c3ccc(O)c(CN(C)C)c32)cc1 do in these assays?
HCV inhibitor: -29.9%; LASV entry inh: -24.3%; HCMV antiviral: -91.9*; Marburg entry inh: inconclusive; VACV Venus inh: -8.6%

How did C[C@H]1[C@@H](NC(=O)Nc2cccc(C(F)(F)F)c2)CC[C@@]23CCCN2C(=O)CCC[C@@H]13 do in these assays?
HCMV antiviral: -11.3

Results for CCOC(=O)c1c(C)[nH]c(C)c1S(=O)(=O)N1CCC(C(=O)NCc2ccccc2)CC1 ?
LASV entry inh: -8.9%[46.1 µM]; Vaccinia mCherry: -11.7%; HCMV antiviral: 8.0; VACV Venus inh: -5.4%

What do the screens show for `CCOC(=O)C1CCCN(C(=O)c2cnn(-c3nccc(-c4cc(C)sc4C)n3)c2C)C1` (stereo not given)?
Vaccinia mCherry: -11.4%; VACV Venus inh: 0.1%

Results for CCOC(=O)C1(CCOC)CCN(C(=O)Cc2ccc3ccccc3c2)CC1 ?
HCV inhibitor: -5.6%; LASV entry inh: inconclusive; Vaccinia mCherry: -2.7%; HCMV antiviral: -23.8; Marburg entry inh: 10µM*; VACV Venus inh: -8.6%

Results for Cc1cc(SCC(=O)O)nc2ccccc12 ?
HCV inhibitor: 6.2%; LASV entry inh: 16.9%; Vaccinia mCherry: inactive; HCMV antiviral: 10.9; Marburg entry inh: inconclusive; VACV Venus inh: -0.5%

Results for COc1ccc(/C=C2\N=C(SC)N(c3ccccc3OC)C2=O)cc1 ?
HCV inhibitor: inconclusive; HCMV antiviral: -95.9*

How did COC(=O)c1cc2c(C)nn(-c3ccccc3)c2s1 do in these assays?
HCV inhibitor: 6.31µM*; LASV entry inh: 10.1%; HCMV antiviral: 32.4; Marburg entry inh: 20.8%; VACV Venus inh: -28.6%
